Source: PubChem BioAssay AID492953 (The Scripps Research Institute Molecular Screening Center, 2010)
About 4,200 (1.2%) of roughly 340,000 compounds were called active.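 How the source made its calls: active means inhibition above the mean of all tested compounds plus 3 SD (cut at about 24% in these data); inactive means the rest.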 The sample as a whole holds a higher share of actives than the screen did.

The compounds below were run against Platelet-activating factor acetylhydrolase IB subunit alpha2 (Homo sapiens) (UniProt P68402) (assay: PAFAH1B2 enzyme inhibitors, primary screen, biochemical, fluorescence polarization, human (AID 492953;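 further: 0% = enzyme with DMSO and 100% = wells lacking PAFAH1B2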)). Conditions: recombinant PAFAH1B2, FP-rhodamine activity probe, at 3.39 µM, active compounds read high.
Sequence of Platelet-activating factor acetylhydrolase IB subunit alpha2 (Homo sapiens) (P68402 whole entry, looked up): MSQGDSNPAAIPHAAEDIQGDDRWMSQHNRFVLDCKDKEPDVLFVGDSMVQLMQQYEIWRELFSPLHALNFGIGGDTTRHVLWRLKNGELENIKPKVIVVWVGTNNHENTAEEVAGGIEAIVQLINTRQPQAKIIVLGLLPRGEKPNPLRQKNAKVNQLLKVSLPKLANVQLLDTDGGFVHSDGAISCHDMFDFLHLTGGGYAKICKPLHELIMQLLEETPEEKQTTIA

Structure (SMILES) | inhibition
COc1ccc(S(=O)(=O)NCCc2cc3ccc(C)c(C)c3[nH]c2=O)cc1 | 24.7% (active)
CC1CC(=O)Nc2ccccc2N1C(=O)COc1ccc2cc(Br)ccc2c1 (stereo not drawn) | 16.6% (inactive)
Cc1ccccc1NC(=O)N1CCCC1C(=O)NCc1ccccc1 (stereo not drawn) | 3.76% (inactive)
O=C(O)CCCCCCCCCC[n+]1ccccc1 | 1.11% (inactive)
CCc1nnc(NC(=O)c2cccc(S(=O)(=O)N(C)c3ccc(OC)cc3)c2)s1 | 10.2% (inactive)
CCCCNC(=O)N(O)C1N(/N=C/c2ccc(N(C)C)cc2)C(=S)SC1(C)C (stereo not drawn) | 27.3% (active)
Cc1ccc(C(=O)NCC(=O)OCC(=O)NC2CCCCCCC2)cc1 | -0.8% (inactive)
O=C(NCc1ccc2c(c1)OCO2)c1c(O)nc2sccn2c1=O | 5.79% (inactive)
CCOC(=O)/C(C#N)=C/c1cn(CCC(=O)O)nc1-c1ccc(Br)cc1 | 2.11% (inactive)
O=C(COc1ccc(Cl)cc1)NCCS(=O)(=O)N1CCN(c2ccc(F)cc2)CC1 | 28.6% (active)
COc1ccc(CC(=O)Nc2nc(-c3ccc(F)c(F)c3)cs2)cc1OC | 4.28% (inactive)
Cc1cc(=O)oc2c3c(cc(OCC(=O)NCCC(=O)N[C@@H](C)C(=O)O)c12)OC(C)(C)CC3 | 2.72% (inactive)
CC(C=Cc1ccccc1)=NNS(=O)(=O)c1ccc([N+](=O)[O-])cc1 | 6.62% (inactive)
Cc1c(C(=O)OCC(=O)N(CCC#N)c2ccccc2)oc2c1ccc1ccccc12 | -1.31% (inactive)
Cc1cc(F)ccc1S(=O)(=O)Nc1ncnc2scc(-c3ccc(F)cc3)c12 | 36.1% (active)
O=C(Nc1ccccc1)C1CC(=O)n2c(nc3ccccc32)N1 (stereo not drawn) | -1.27% (inactive)
CC(=O)Nc1ccc(S(=O)(=O)NC2(C(F)(F)F)C(=O)Nc3c2c(=O)[nH]c(=O)n3Cc2ccccc2)cc1 (stereo not drawn) | 24.4% (active)
O=C(C1CCN(CC2CCCCC2)CC1)N1CCCC1 | 0.2% (inactive)
CC1CC(C)CN(S(=O)(=O)c2cccc(C(=O)N3C(=O)c4cccc(N)c4C3=O)c2)C1 (stereo not drawn) | 39.9% (active)
Cc1ccc(NS(=O)(=O)c2ccc3c(c2)n(C)c(=O)c(=O)n3C)c(C)c1 | 0.65% (inactive)
COc1ccccc1C(=O)NCC(=O)OCC(=O)NNC(=O)c1ccc(Br)cc1 | 4.05% (inactive)
Cc1cccc(OCCNC(=S)NC(=O)c2cccnc2)c1 | -2.68% (inactive)
COc1ccc(-c2csc3ncnc(N4CCN(S(=O)(=O)c5cccc(F)c5)CC4)c23)cc1 | 5.03% (inactive)
CC(=O)NC1=NC(=O)CS1 | -3.07% (inactive)

Structure (SMILES) | inhibition
Cc1ccc(NS(=O)(=O)c2ccc(N/N=C/c3ccccc3OCC(=O)O)c([N+](=O)[O-])c2)c(C)c1 | 4.33% (inactive)
C/C(=N\Nc1ccc(Cl)nn1)c1ccccc1O | -0.23% (inactive)
Cc1ccc(N(CCC(=O)O)S(=O)(=O)c2cccc(C(F)(F)F)c2)cc1 | 19.6% (inactive)
C=CCn1c(SCC(=O)NC)nnc1C12CC3CC(CC(C3)C1)C2 | 4.85% (inactive)
CCN(CC)C(=O)Oc1ccc(Br)cc1C(=O)Nc1ccc(F)c(Cl)c1 | 7.03% (inactive)
Cc1cc(C)c(NC(=O)CN2CCOCCOCCOCCOCC2)c(C)c1 | 0.53% (inactive)
CC(C)(C)NC(=O)c1cccc(NC(=O)Cc2ccc(Br)cc2)c1 | 28.1% (active)
C=CCNC(=O)CCCOc1cccc(C)c1 | -2.13% (inactive)
CN(CCc1ccccn1)S(=O)(=O)c1ccc2c3c(cccc13)C(=O)N2 | -2.83% (inactive)
Cc1c(C(=O)NC2CCCCC2)oc2ccccc12 | 1.03% (inactive)
Cc1ccc(N(C(=O)c2ccc(CN3CCOCC3)o2)C(C(=O)NCCC(C)C)c2cccs2)c(C)c1 (stereo not drawn) | 2.55% (inactive)
CCOC(=O)c1c(C)[nH]c2c1-c1ccccc1C(=O)C2=O | 46.4% (active)
Cc1ccc(S(=O)(=O)CCC(=O)OCC(=O)NCCc2ccc(S(N)(=O)=O)cc2)cc1 | -1.78% (inactive)
CCNC(=S)NNC(=O)Cc1ccccc1 | 0.2% (inactive)
CCC1(CC)Cc2ccccc2-c2nc(CCl)[nH]c(=O)c21 | 4.98% (inactive)
Cc1ccc(S(=O)(=O)NC2CCCCCC2)cc1 | 11.5% (inactive)
COc1cccc(/C=N/Nc2ccc(S(=O)(=O)Nc3ccccc3C(=O)O)cc2[N+](=O)[O-])c1O | 32.2% (active)
O=C(NCc1cccc(C(F)(F)F)c1)c1cccc(S(=O)(=O)N2CCN(Cc3ccccc3)CC2)c1 | -9.49% (inactive)
CCCC1OC23CCCCC2C(C#N)(C#N)C1(C#N)C(=N)O3 (stereo not drawn) | 29.1% (active)
COc1ccc(C(CNC(=O)c2cc(S(=O)(=O)Nc3cccc(C)c3)ccc2C)N2CCCC2)cc1 (stereo not drawn) | 4.75% (inactive)
COC(=O)c1c(-c2ccc(C)cc2)csc1N | 2.65% (inactive)
Oc1cc2c(cc1O)CN(C(=S)NCCc1ccc(Cl)cc1)CCC2 | 63.6% (active)
O=C(CC1CCCCC1)NCc1ccccc1 | 2.39% (inactive)
Cc1ccc(SCC(=O)Nc2ncc(C)s2)cc1 | 26.1% (active)

Structure (SMILES) | inhibition
Cc1cccc(NC(=S)NCCc2ccc(Cl)cc2)c1C | 13.9% (inactive)
COc1ccc(CCNS(=O)(=O)c2cccc([N+](=O)[O-])c2)cc1 | 13.1% (inactive)
O=C(Nc1nccs1)c1cc(S(=O)(=O)N2CCOCC2)c(Cl)cc1Cl | -6.96% (inactive)
O=C(O)c1[nH]c2ccccc2c1C(c1cccc(O)c1)c1c(C(=O)O)[nH]c2ccccc12 | 94.6% (active)
CC(=O)OCC(=O)C1(O)CCC2C3CC(C)C4=CC(=O)CCC4(C)C3C(O)CC21C (stereo not drawn) | 1.34% (inactive)
CC(=O)Nc1ccc(S(=O)(=O)NC2(C(F)(F)F)C(=O)NC(C)=C2C#N)cc1 (stereo not drawn) | 0.09% (inactive)
O=C(COc1cccc(-n2cnnn2)c1)NCCC1=CCCCC1 | 10.3% (inactive)
Cn1cccc1C(=O)NNC(=O)COc1ccc(Br)cc1 | 6.31% (inactive)
O=C(CN1C(=O)CSC1=O)N1CCCC(Nc2ccc(F)cc2)C1 (stereo not drawn) | -1.15% (inactive)
NC(=O)NCCCC(=O)O | 4.24% (inactive)
O=C(OCC(=O)N1CCN(C(=O)c2ccco2)CC1)c1ccc(Cl)c(Cl)c1 | 2.92% (inactive)
Cc1nn(-c2ccccc2)c(C)c1/C=N/NC(=O)CSc1nc2ccccc2c(=O)n1-c1ccccc1 | 2.37% (inactive)
O=[N+]([O-])c1ccc(NCCCO)c(C(F)(F)F)c1 | 6.89% (inactive)
C=CCn1c(C23CC4CC(CC(C4)C2)C3)n[nH]c1=S | 29.8% (active)
C=CCN(c1ccc(Cl)cc1)S(=O)(=O)c1cccc(C(=O)OCC(=O)N(C)C)c1 | 27.3% (active)
Cc1cc(OC(=O)c2ccc(OC(C)C)cc2)c([N+](=O)[O-])c(=O)[nH]1 | 1.4% (inactive)
COc1ccccc1C(=O)Nc1ccnn1C1CCN(Cc2cnn(C)c2)CC1 | 4.33% (inactive)
COc1ccc(C(=O)Nc2cccc(/C=C(/CCC(=O)O)c3nc4ccccc4s3)c2)cc1 | -1.28% (inactive)
Cc1cc(=O)[nH]c(SCc2cc(Cl)ccc2OC(F)F)n1 | 26.4% (active)
O=C1C(Cl)=C(Oc2ccccc2)C(=O)c2ccccc21 | 33.9% (active)
CC(Oc1ccc2c(-c3ccccc3)cc(=O)oc2c1)C(=O)NC(Cc1c[nH]c2ccccc12)C(=O)O (stereo not drawn) | 69.3% (active)
COc1cccc(C(=O)Nc2nnc(S(=O)(=O)N(C)c3ccccc3)s2)c1 | -2.38% (inactive)
COc1ccc(CCNC(=O)CN2CCC(n3nnc4cc(F)ccc43)CC2)cc1OC | 4.75% (inactive)
CC(=O)c1sc(NC(=O)CCN2C(=O)C3CC=CCC3C2=O)nc1-c1ccccc1 (stereo not drawn) | -3.33% (inactive)

Structure (SMILES) | inhibition
Cc1ccc(C(=O)O)cc1S(=O)(=O)NCC1CCCO1 (stereo not drawn) | -0.69% (inactive)
O=C(c1ccc2c(c1)C(=O)N(Cc1ccncc1)C2=O)N1CCN(S(=O)(=O)c2ccc(OC(F)(F)F)cc2)CC1 | 5.75% (inactive)
COc1cc(CNc2ncn[nH]2)ccc1OCc1ccccc1C | -0.89% (inactive)
CCN(C(=O)COC(=O)c1cc(NS(=O)(=O)c2ccc(Cl)c([N+](=O)[O-])c2)ccc1O)C1CCCCC1 | 45.9% (active)
CN1C(c2ccc(F)cc2)=CS/C1=C(/C#N)c1nnc2n1-c1ccccc1SC2 | 2.85% (inactive)
Cc1ccc(S(=O)(=O)N2CCC(N3CCCCCC3)CC2)cc1 | 5.12% (inactive)
O=S(=O)(Nc1ncnc2sccc12)c1cccc(F)c1 | -0.25% (inactive)
COCCn1c(Cc2cccn2C)nnc1SCC(=O)Nc1nccs1 | -1.79% (inactive)
O=c1cc(-c2ccccc2)nc(N2CCCCC2)[nH]1 | -3.66% (inactive)
O=C(Cc1ccc(S(=O)(=O)N2CCOCC2)s1)Nc1ccc(Br)c(C(F)(F)F)c1 | -4.41% (inactive)
Cc1cc(=O)[nH]c(SCc2cccc(F)c2)n1 | 3.14% (inactive)
Cc1cccc(C=CC(=O)c2ccc(Cl)cc2)c1 | -1.7% (inactive)
C/C(=N\OCC(=O)O)c1ccc(Cl)cc1 | 9.56% (inactive)
COc1ccc(CCNS(=O)(=O)c2cn(C)nc2C)cc1 | 2.66% (inactive)
O=C(CN1C(=O)NC(Cc2ccccc2)(Cc2ccccc2)C1=O)NCC1CCCCC1 | 24.3% (active)
CC1CN(Cc2ccco2)C(=S)N(c2ccccc2)C1=O (stereo not drawn) | 5.61% (inactive)
O=C1NC2(CCCCCC2)C(=O)N1CCS(=O)(=O)Oc1ccccc1 | 7.86% (inactive)
CCCNC(=O)CN(Cc1ccccc1F)S(=O)(=O)c1ccc(C)cc1 | 4.33% (inactive)
COc1ccc(C)cc1NC(=S)Nc1ccccc1SC | 9.46% (inactive)
Oc1oc(-c2ccccc2Br)nc1/C=N/c1ccccn1 | 1.69% (inactive)
CCCSc1nsc(N)n1 | 3.46% (inactive)
